What all share (experiment): NCI-60 one-dose screen, 48 h (100 = growth as untreated, 0 = no growth, -100 = all killed)
Assay [1] deals with NCI-H226 lung. The following applies: 10 µM unless noted.
Assay [2] has as its system NCI-H322M lung. The note with it: 10 µM unless noted.
For assay [3], the system named is MALME-3M melanoma. The note with it: 10 µM unless noted.
Assay [4] has as its system HT29 colon. The note with it: 10 µM unless noted.
The subject of assay [5] is SNB-75 CNS. The following applies: 10 µM unless noted.
Assay [6] has as its system PC-3 prostate. The following applies: 10 µM unless noted.
The subject of assay [7] is EKVX NSCLC. The following applies: 10 µM unless noted.
Assay [8] relates to CAKI-1 renal. The note with it: 10 µM unless noted.
The subject of assay [9] is CCRF-CEM leukemia. The following applies: 10 µM unless noted.
In assay [10] the test system is RPMI-8226 leukemia. The note with it: 10 µM unless noted.
Assay [11] relates to OVCAR-5 ovarian. The note with it: 10 µM unless noted.
For assay [12], the system named is OVCAR-3 ovarian. The following applies: 10 µM unless noted.
The test system of assay [13] is HS 578T breast. The note with it: 10 µM unless noted.
Assay [14] has as its system COLO 205 colon. The note with it: 10 µM.
For assay [15], the system named is SK-MEL-5 melanoma. The following applies: 10 µM unless noted.
Assay [16] relates to MCF7 breast. The following applies: 10 µM unless noted.
In assay [17] the test system is HOP-92 NSCLC. The note with it: 10 µM unless noted.
In assay [18] the test system is IGROV1 ovarian. The following applies: 10 µM.
Assay [19] concerns NCI-H522 lung. The following applies: 10 µM unless noted.

This is part of a sample that, as a whole, favours compounds with a hit. Of some 83,000 tested, about 20% had one in any assay.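 Compound tested at a single concentration for 48 hours in 96-well plates; a percent growth value below 10 was scored as active.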 A number with no mark means an inactive call. Active and inactive are the calls of the source.

Ten molecules from PubChem BioAssay (NCI) can be followed below.

With `C[C@]12CCC(=O)CC1CC[C@@H]1C2CC[C@@]2(C)C1CC[C@@H]2OC(=O)CC[Se][Se]CCC(=O)O[C@H]1CCC2[C@@H]3CCC4CC(=O)CC[C@]4(C)C3CC[C@@]21C` (stereo not given in full), the growth in assay [1] is 93%; in [2], 84.1%; in assay [3], 94.2%; in assay [4], 83.1%; in [5], 109%; in [6] it was 89.4%. Also, the growth is 31.9% in assay [7]; 84.6% in assay [8]; 100% in assay [9]; 93.6% in [10]; 102% in [11]; 109% in assay [12]. Besides, the growth in [13] is 52.9%.
As to `O=C(C(=O)N1CCCC1)c1cn(CCCCCn2cc(C(=O)C(=O)N3CCCC3)c3ccccc32)c2ccccc12`, the growth is 89% in [1]; 93.9% in assay [2]; 110% in [14]; 109% in [3]; 74.9% in assay [5]; 65.9% in [6]. Also, the growth in assay [15] is 75.9%; in assay [7], 75.5%; in assay [8], 73.9%; in assay [9] it was -26.6% (active); in [10] it was 66.2%; in assay [11] it was 106%. Besides, the results for the growth in assay [13] and in [16] were 94.4% and 86.6%, respectively.
For the molecule `CC(=O)Oc1ccc(Cl)cc1`, the growth in [1] was 91.3%; in assay [17] it was 91.1%; in assay [14], 107%; in [3], 96.7%; in assay [4] it was 98.3%; in assay [5], 81.9%. Moreover, the growth in assay [6] is 91.3%; in assay [15], 104%; in [7], 101%; in assay [8], 90.5%; in assay [9], 104%; in assay [11], 88.7%. For the same molecule, the growth was 114% in assay [18], 63.7% in assay [12], 90.3% in assay [13] and 87.4% in assay [16].
Regarding `CC12CCC(=O)C=C1CCC1C2CCC2(C)C(C(=O)COC(=O)Cc3ccc(N(CCCl)CCCl)cc3)CCC12` (stereo not given), the growth was 72.5% in assay [1]; 81.9% in assay [19]; 88.5% in assay [14]; 168% in assay [3]; 88.5% in [4]; 83.3% in assay [5]. Further, the growth was 36.1% in assay [6]; 85% in assay [15]; 53.1% in assay [7]; 27.4% in assay [8]; 46.4% in [10]; 119% in assay [11]. In addition, the figures for the growth in assay [12], in [13] and in assay [16] were 107%, 82.4% and 70.5%, respectively.
Take `CC(=O)C1C(=O)N(C)C(=O)N(C)C1=O`: the growth in assay [1] was 95.4%; in assay [19] it was 105%; in assay [14], 114%; in [3], 114%; in assay [4], 102%; in assay [5] it was 92.1%. For the same molecule, the growth was 94.9% in assay [6]; 97.2% in [9]; 99.7% in assay [10]; 113% in assay [18]; 112% in [12]; 107% in assay [13]. The growth in assay [16] was 99.7%.
For `N#[N+]c1nc2nc(N)[nH]c(=O)c2[nH]1`, the growth in assay [1] is 98%; in [17], 93.2%; in assay [19] it was 94.8%; in assay [14], 103%; in assay [3] it was 107%; in [4] it was 104%. The growth in assay [5] is 92%; in assay [6], 96.8%; in [15], 92.5%; in assay [7] it was 100%; in assay [9] it was 95.1%; in [10], 97%. The growth in assay [11] was 104%; in assay [18] it was 107%; in [12], 113%; in assay [13] it was 92.9%; in [16] it was 90.7%.
With `COc1ccc(C(c2ccc(OC)cc2)C(Cl)(Cl)Cl)cc1`, the growth in assay [1] was 96.9%; in assay [17], 63.9%; in [19], 60%; in [3], 91.8%; in assay [4] it was 78.3%; in assay [6], 68.7%. In addition, the growth in assay [15] is 80.2%; in assay [7], 95.7%; in [8] it was 68.4%; in [10], 71.5%; in [18], 76.4%; in assay [16], 92.6%.
For the molecule `O=CN1N=C(c2ccc3c(c2)OCO3)CC1c1sc(N(CCCl)CCCl)nc1Cl` (stereo not given), the growth in [1] is 95.9%; in [19], 74.7%; in [14], 104%; in assay [3], 106%; in assay [4], 97.9%; in [5] it was 90.8%. The growth in assay [6] was 88.2%; in assay [15], 101%; in [7], 97.9%; in [8] it was 82.1%; in [9] it was 92.1%; in [11], 90.1%. Moreover, the growth in assay [18] was 93.2%; in [12] it was 95.5%; in assay [13], 79.8%.
Regarding `CNC(=O)Oc1cc(C(C)C)ccc1Sc1ccc(C(C)C)cc1OC(=O)NC`, the growth in [1] is 83.2%; in assay [17], 89%; in [14], 112%; in assay [3], 62.7%; in [4], 97.6%; in assay [5], 52.1%. The growth in [6] is 53.7%; in [7], 69.1%; in assay [8], 67%; in assay [9] it was 36.5%; in assay [11] it was 95.7%; in assay [12], 69.2%. Moreover, the growth in [13] is 67.7%; in [16], 58.8%.
As to `COc1ccc2c(c1)NC1=C(C(=O)OC1)C2c1cc(OC)c(OC)c(OC)c1` (stereo not given), the growth in assay [1] was 49.6%; in assay [17] it was 5.87% (active); in assay [19], -26.2% (active); in [14], -48.5% (active); in assay [3], 21.7%; in [4], 1.35% (active). The growth is 45.7% in assay [5]; 20.6% in [6]; -49.1% (active) in [15]; 53.8% in [7]; 6.76% (active) in [9]; 12.6% in assay [10]. Further, the growth in assay [18] was 12%; in [12] it was -41.9% (active); in [13] it was 31%; in assay [16] it was 9.07% (active).
